High-throughput results as filed in PubChem.
Rows were chosen to be rich in hits. Some 3.4% of all compounds tested hit in one or more screens of this group.
FBW7 act = activators of human E3 ligase FBW7; normalized activity (activation), % at 26.1 µM; AlphaScreen FBW7–phospho-cyclin E peptide binding, activator screen; 650,000 tested, 0.13% active; Q969H0; AID 1259310; in the data active means normalized activity above about 1.9%;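 further: purified mutant Fbw7 with reduced substrate affinity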
Target sequence (Q969H0 whole entry, looked up): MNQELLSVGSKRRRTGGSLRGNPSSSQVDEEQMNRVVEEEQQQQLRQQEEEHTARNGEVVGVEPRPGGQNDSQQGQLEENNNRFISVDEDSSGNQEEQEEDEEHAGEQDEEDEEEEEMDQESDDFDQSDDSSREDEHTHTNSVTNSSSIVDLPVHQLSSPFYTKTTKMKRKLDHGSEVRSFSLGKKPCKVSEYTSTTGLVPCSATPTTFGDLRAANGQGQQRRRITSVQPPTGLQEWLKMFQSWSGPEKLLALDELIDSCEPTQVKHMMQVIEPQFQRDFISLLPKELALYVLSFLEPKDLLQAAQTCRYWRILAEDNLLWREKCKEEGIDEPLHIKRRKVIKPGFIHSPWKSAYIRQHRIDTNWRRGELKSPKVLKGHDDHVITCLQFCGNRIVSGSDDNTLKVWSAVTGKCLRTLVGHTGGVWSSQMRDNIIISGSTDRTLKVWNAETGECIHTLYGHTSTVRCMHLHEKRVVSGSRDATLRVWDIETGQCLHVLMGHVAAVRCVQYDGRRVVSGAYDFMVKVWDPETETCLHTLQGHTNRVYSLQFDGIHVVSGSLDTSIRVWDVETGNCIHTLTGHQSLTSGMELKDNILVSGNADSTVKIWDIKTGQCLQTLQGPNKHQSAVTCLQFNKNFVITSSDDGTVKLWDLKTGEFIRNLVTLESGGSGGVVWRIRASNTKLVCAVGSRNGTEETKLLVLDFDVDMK
TEAD-YAP inh = TEAD-YAP interaction inhibition | inhibition, % at 9.12 µM | AID 1259422 | HEK-TIYL cells, TEAD-Gal4/YAP UAS-luciferase luminescence | 640,000 tested, 1.4% active; in the data active means inhibition above about 32%
MITF primary = blocks human microphthalmia-associated transcription factor; O75030; AlphaScreen MITF homodimerization, bead proximity signal; inhibition, % at 2.6 µM; 650,000 tested, 0.91% active; in the data active means inhibition above about 50%
GPR151 ag = activates the human receptor GPR151. Q8TDV0. PathHunter beta-arrestin GPR151 cells, luminescence. activation, % at 11.2 µM. 650,000 tested, 1% active. AID 1508602; in the data active means activation above about 4.9%
GPR151 confirm = confirmation of human GPR151 activators | 6,700 tested, under 10 active | activation, % at 11.2 µM | GPR151 PathHunter beta-arrestin cells, luminescence, 90 min; % of EA-reagent control over plate median | shares compounds with GPR151 ag;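 active means mean percent activation across replicates above the confirmation screen cutoff of 4.91%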
GPR119 counter = activates human GPR119 in a GPR151 counter-screen. shares compounds with GPR151 ag. GPR119 PathHunter beta-arrestin cells, luminescence, 90 min; 0 = compound-well median, 100 = enzyme-acceptor control. activation, % at 11.2 µM. 6,700 tested, 0.3% active;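 active means mean percent activation in the counterscreen above 29.09%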;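 further: counterscreen on off-target GPR119 to flag nonselective hits from the GPR151 activator screen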
Each line names hits and unclear results; the compound was inactive in the other large screens (follow-up assays come after a bar, where shown); ! = not active in a repeat.

CC(=O)NCC1CCCN(c2nc3nonc3nc2N2CCSCC2)C1 (centres undefined)	GPR151 ag 5.5 | GPR151 confirm inactive | GPR119 counter inactive
Cc1cccc(CNC(=O)C2CC23CCN(C(=O)c2cccc(N(C)C)c2)CC3)n1 (centres undefined)	none
O=C(c1ccccc1)N1CCN(C(=O)c2ccncc2)CC1	none
CCCCC(c1nnnn1CCOC)N1CCN(c2ccccc2)CC1 (centres undefined)	GPR151 ag 5.1 | GPR151 confirm inactive | GPR119 counter inactive
CN1C(=O)[C@H]2CN(C(=O)c3ccccc3)CCN2C(=O)[C@@H]1Cc1ccccc1	GPR151 ag 5.3 | GPR151 confirm inactive | GPR119 counter inactive
O=C(NCc1ccccc1)c1ccccc1Nc1ccnc(Nc2ccc(N3CCOCC3)cc2)c1	TEAD-YAP inh 37, GPR151 ag 11 | GPR151 confirm inactive | GPR119 counter inactive
Cc1ccc(N(CC(=O)NCCC2=CCCCC2)S(C)(=O)=O)cc1Cl	GPR151 ag 15 | GPR151 confirm inactive | GPR119 counter inactive
COc1ccc(OC(C)C(=O)Nc2ccc(C)cc2C)cc1 (centres undefined)	none
CSc1ccc(S(=O)(=O)Nc2cccc3ccccc23)cc1	none
Cc1ccc(/C(N)=N/OC(=O)CCc2ccccc2)cc1	GPR151 ag 5.0 | GPR151 confirm inactive | GPR119 counter inactive
CCC(=O)NC(=S)Nc1cc(C(=O)OC)cc(C(=O)OC)c1	none
CC(=O)Nc1cc(C)nn1-c1nc2ccccc2[nH]1	none
COC(=O)C1CCN(C(=O)c2ccc(C)c(C)c2)CC1	none
CCc1cccc(CC)c1-n1c(SCC(=O)NC)nnc1-c1cccnc1	none
COC(=O)C1=C(O)/C(=C/c2cc(C)n(-c3cc(C)ccc3C)c2C)N=C1C	GPR151 ag 5.2 | GPR151 confirm inactive | GPR119 counter inactive
Cc1ccc(C(=O)/C=C/c2ccc(Br)cc2)o1	none
COc1ccccc1OCC(=O)NCc1ccc(C)cc1	GPR151 ag 5.4 | GPR151 confirm inactive | GPR119 counter inactive
COc1cccc(OCC(=O)NCc2ccccn2)c1	none
CC(C)[C@@H](CO)Nc1ccc2ncc(-c3cccc(F)c3)n2n1	none
CCCCSc1nnc2c(n1)OC(C)(C)Nc1ccccc1-2	GPR151 ag 5.1 | GPR151 confirm inactive | GPR119 counter inactive
COc1cccc(NC(=O)C(CCSC)NC(=O)C2CCC(C)CC2)c1 (centres undefined)	GPR151 ag 10.2 | GPR151 confirm inactive | GPR119 counter inactive
O=C1CCCC2=C1C(c1ccc(O)c(Cl)c1)C1=C(CCCC1=O)O2	TEAD-YAP inh 34.5, GPR151 ag 7.4 | GPR151 confirm inactive | GPR119 counter inactive
CC(C)(C)NC(=O)CN(Cc1ccccc1)S(=O)(=O)c1ccc(F)cc1	GPR151 ag 5.3 | GPR151 confirm inactive | GPR119 counter inactive
COc1cccc(NC(=O)Nc2nnc(CSCc3ccc(Cl)cc3)s2)c1	none
CC(=O)c1cccc(-c2nc(Nc3ccccc3)c3ncn(-c4ccsc4)c3n2)c1	none
CCC(=O)Nc1ccc2oc(-c3cccc(I)c3)nc2c1	none
O=C1OC(c2ccc3c(c2)OCO3)N(C(=O)c2ccccc2)c2ccccc21 (centres undefined)	none
CCCn1cnc2cc(NCc3cc(OC)c(OC)c(OC)c3)ccc21	none
CCCOc1ccc(C2NC(=O)NC(C)=C2C(=O)OCCSCC)cc1OC (centres undefined)	none
Cc1cc(NC(=O)NC(=O)c2ccc(Cl)c(Cl)c2)n[nH]1	GPR151 ag 6.6 | GPR151 confirm inactive | GPR119 counter inactive
O=C(/C=C/c1ccc(Cl)cc1)NNC(=O)c1ccc(Cl)cc1	none
CCC(=O)c1ccc2c(c1)OCCO2	none
Cc1ccc(SC2CC(=O)N(c3ccc(F)cc3F)C2=O)cc1 (centres undefined)	GPR151 ag 9.8 | GPR151 confirm inactive | GPR119 counter inactive
Cc1cccc(NC(=O)C(C)N2Cc3ccccc3C2=O)n1 (centres undefined)	none
COc1cc2nc(NCCCOC(C)C)n3nc(-c4cccnc4)nc3c2cc1OC	GPR151 ag 5.2 | GPR151 confirm inactive | GPR119 counter inactive
Cc1ccc([N+](=O)[O-])cc1N=Cc1nc(-c2ccc(Br)cc2)oc1O	none
CCOc1cc(C2C(C(=O)OC)=CN(C(C)C)C=C2C(=O)OC)cc(Br)c1O	GPR151 ag 7.2 | GPR151 confirm inactive | GPR119 counter inactive
Cc1nc2cc(NC(=O)C3CC34CCN(CC(C)C)CC4)ccc2s1 (centres undefined)	none
O=CNC(c1ccccc1)c1ccc(Cl)cc1Cl (centres undefined)	GPR151 ag 9.9 | GPR151 confirm inactive | GPR119 counter inactive
O=C(NCc1ccccc1Cl)c1c(O)c2ccccc2[nH]c1=O	GPR151 ag 5.0 | GPR151 confirm inactive | GPR119 counter inactive
COc1ccc(C(=O)Cn2c(CN3CCCCC3)nc3ccccc3c2=O)cc1	GPR151 ag 6.1 | GPR151 confirm inactive | GPR119 counter inactive
CNc1nc(Nc2ccc(C)c(C)c2)c2nccnc2n1	none
NC(=O)CSc1nnc(SCc2ccccc2)s1	none
S=C(NCc1ccco1)N1CCN(Cc2ccccc2)CC1	none
Cc1ccc2c(c1)-c1c(cnn1CC(=O)N(C)c1ccccc1C)CO2	GPR151 ag 7.1 | GPR151 confirm inactive | GPR119 counter inactive
CC1CCCN(C(=O)NC2(C(F)(F)F)Oc3ccccc3O2)C1 (centres undefined)	GPR151 ag 5.7 | GPR151 confirm inactive | GPR119 counter inactive
Cc1csc(SCC(=O)Nc2ccccn2)n1	GPR151 ag 6.2 | GPR151 confirm inactive | GPR119 counter inactive
COc1ccc(/C=N/NC(=O)CNc2ccc(C)cc2)cc1Cl	none
O=C(CCc1ccccc1)N/N=C/c1ccccc1O	GPR151 ag 5.9 | GPR151 confirm inactive | GPR119 counter inactive
CC(=O)Nc1ccc(/C=C(\c2nc3ccccc3[nH]2)S(=O)(=O)c2ccccc2)cc1	GPR151 ag 6.6 | GPR151 confirm inactive | GPR119 counter inactive
Cc1c(Cl)cccc1NC(=O)CSc1ncnc2c1sc1ccccc12	GPR151 ag 12.4 | GPR151 confirm inactive | GPR119 counter inactive
COC(=O)c1c(NC(=O)COC(=O)Cn2nc(C)c(Cl)c2C)sc2c1CCC2	none
COc1ccc(CCNc2ncnc3nc(NCCN4CCOCC4)[nH]c23)cc1	GPR151 ag 5.6 | GPR151 confirm inactive | GPR119 counter inactive
CCC(C)NCCOc1ccc(OC)cc1 (centres undefined)	none
O=C1c2cccnc2C(=O)N1Cc1ccc(S(=O)(=O)N2CCCc3ccccc32)cc1	GPR151 ag 5.9 | GPR151 confirm inactive | GPR119 counter inactive
CCC(C)C(=O)Nc1cc(OC)c(OC)cc1C(=O)O (centres undefined)	GPR151 ag 7.1 | GPR151 confirm inactive | GPR119 counter inactive
N#CC(C#N)=C1C=C2C=C(N3CCCC3)CCC2CC1 (centres undefined)	none
